Assay outcomes deposited in PubChem by The Scripps Research Institute Molecular Screening Center.
CHO-K1 Ca ag – nonselective activator or artifact in parental CHO-K1 cells; Fluo-8 calcium fluorescence; scaled to maximal ATP response, vehicle zero; activation, % at 3 µM; 360,000 tested, 0.48% active; in the data active = activation above about 15%;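 also: untransfected CHO-K1 host cells lacking M1 receptor as counterscreen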
CHRM1 agonist – activates human CHRM1 receptor | 360,000 tested, 0.33% active | activation, % at 3 µM | AID 588814 | CHO-K1 hM1, Fluo-8 calcium fluorescence, agonist mode; 0% DMSO, 100% acetylcholine EC100 | P11229;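 active = activation above the run's mean compound activation plus 3 SD, cut at about 16% in these data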;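 also: peak over basal fluorescence ratio within a 140 s kinetic read after compound addition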
Target sequence (P11229 whole entry, looked up): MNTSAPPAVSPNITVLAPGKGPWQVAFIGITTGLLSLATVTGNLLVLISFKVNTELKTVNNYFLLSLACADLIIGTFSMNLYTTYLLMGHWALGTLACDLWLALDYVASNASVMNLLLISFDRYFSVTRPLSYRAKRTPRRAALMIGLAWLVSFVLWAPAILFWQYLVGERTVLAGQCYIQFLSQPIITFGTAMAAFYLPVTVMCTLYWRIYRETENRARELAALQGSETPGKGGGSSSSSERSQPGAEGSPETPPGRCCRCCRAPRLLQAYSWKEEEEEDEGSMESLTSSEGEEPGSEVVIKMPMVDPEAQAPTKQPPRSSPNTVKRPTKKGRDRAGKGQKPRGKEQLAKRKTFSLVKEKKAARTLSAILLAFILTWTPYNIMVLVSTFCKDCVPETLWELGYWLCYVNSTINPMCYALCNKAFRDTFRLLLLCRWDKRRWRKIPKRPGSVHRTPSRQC
M1 antag – human CHRM1 antagonism; 360,000 tested, 1.3% active; inhibition, % at 3 µM; AID 588852; CHO-K1 hM1, Fluo-8 calcium fluorescence, ACh EC80 antagonist; P11229;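 active = percent inhibition above its own plate's cutoff, namely the mean of that plate's compound wells plus 3 SD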;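 also: peak over basal fluorescence ratio during 140 s after agonist addition; 0% = ACh EC80 plus DMSO and 100% = DMSO alone without agonist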
M1 PAM – potentiates human M1 receptor response to acetylcholine | P11229 | CHO-K1 hM1, Fluo-8 calcium fluorescence, ACh EC20; 0% = ACh EC20, 100% = maximal ACh | activation, % at 3 µM | 360,000 tested, 0.088% active | AID 588819; in the data active = activation above about 19%, passing the limit was not always enough
CHO-K1 Ca antag – nonselective inhibitor or artifact in parental CHO-K1 cells | ATP-induced calcium, Fluo-8 fluorescence | inhibition, % at 3 µM | 360,000 tested, 0.6% active | AID 602250;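 active = inhibition above a per-plate cutoff, the plate's mean sample inhibition plus 3 SD, cut at about 24% in these data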;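 also: 0% = DMSO plus EC80 ATP and 100% = DMSO alone without ATP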
CHO-K1 Ca PAM – M1 PAM counterscreen hit in parental CHO-K1 cells; ATP EC20, Fluo-8 calcium fluorescence; 0% at ATP EC20, 100% at ATP max; activation, % at 3 µM; 360,000 tested, 0.02% active;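 active = activation above the run cutoff, the mean activation of all test compounds plus 3 SD, cut at about 40% in these data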;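 also: peak over basal fluorescence ratio in a 140 s read after ATP addition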
Numbers without * were called inactive; . = no result shown. Rows were chosen to be rich in hits. Some 2.4% of all compounds tested hit in one or more screens of this group.

SMILES | CHO-K1 Ca ag | CHRM1 agonist | M1 antag | M1 PAM | CHO-K1 Ca antag | CHO-K1 Ca PAM
CCN1/C(=C\c2ccc3cc(C)ccc3[n+]2CC)Sc2cc(C)c(C)cc21 | 18* | 13 | 52* | -12 | 35* | -4
Cc1ccc2nc3n(c(=O)c2c1)-c1cc2ccccc2cc1C(=O)NC3Cc1ccc(O)cc1 (configuration not stated) | 3 | 1 | 15 | -6 | 13 | -2
CC(C)C[C@@H](CN1CCC[C@@H]1CN1C(=S)NC[C@@H]1Cc1ccc(O)cc1)N1C[C@H](Cc2ccc(O)cc2)N(CC2CCCCCC2)C1=S | 0 | -2 | -3 | 3 | 8 | 8
O=C(COc1ccc([N+](=O)[O-])cc1)NNC(=O)Nc1cccc(F)c1 | 1 | 0 | -11 | 9 | 2 | -4
Cc1cc([N+](=O)[O-])cc2c1NC(=O)C2(O)N1CCCCCC1 (configuration not stated) | 15* | -7 | -2 | 0 | 3 | 25
COc1ccc(Oc2c(C)oc3c(CN(C)C)c(O)ccc3c2=O)cc1 | 0 | -14 | 32* | -22 | -15 | 10
O=C(NCC1CCCO1)c1ccccc1OCc1ccc(F)cc1 (configuration not stated) | 23* | -2 | -8 | 8 | 10 | -2
O=C(c1cc(COc2cccc(C(F)(F)F)c2)on1)N1CCC(c2ccncc2)CC1 | 11 | -1 | 38* | -13 | 19 | 1
COc1cc2c(cc1NC(=S)Nc1ccccc1C)oc1ccccc12 | 0 | -5 | -15 | 25* | -9 | 17
O=C1C(CSCc2ccccc2)NC(=S)N1c1ccccc1 (configuration not stated) | 1 | -3 | -12 | 6 | -7 | 18
O=C(Cn1ccc2ccccc2c1=O)NCCC(=O)Nc1cccc(Cl)c1 | 2 | -3 | -7 | 4 | -12 | 12
CCCCNc1nc(NCc2ccccc2)nc2ccccc12 | 49* | . | . | . | 54* | -17
COc1ccc(C(=O)CCc2ccccc2)c(O)c1 | 2 | -3 | 20 | -11 | 29* | -27
O=C(Nc1ccccc1)Nc1cccc(Cl)c1 | 15 | -2 | 27 | -14 | 8 | 5
O=C(COC(=O)c1ccc(S(=O)(=O)N2CCCC2)cc1)Nc1cccc(Br)c1 | 2 | -4 | 29* | -17 | -5 | -17
COc1cccc(NC2=NCCCCC2)c1 | 2 | -11 | -9 | 6 | -11 | 10
Cc1ccc(C(=O)NNC(=S)NC(=O)c2ccco2)cc1 | 21* | 30* | 0 | -4 | 2 | -9
O=C(CC(=O)N/N=C/c1ccccc1)NCc1ccccc1 | 17* | -5 | 14 | -6 | 16 | 3
O=C1OCCOC2CCCc3oc(C4=CCCCC4)c1c32 (configuration not stated) | 1 | . | . | . | -17 | 13
CCOc1ccccc1C1C(C(N)=O)=C(C)Nc2nc(CCCO)nn21 (configuration not stated) | 0 | 3 | -4 | 5 | 27* | -9
COc1ccccc1NC(=O)CN1CCN(CC(=O)Nc2ccc(OCc3ccccc3)cc2)CC1 | 1 | 0 | 16* | -12 | 19 | -4
COC(=O)Cc1ccc(OC(=O)CCS(=O)(=O)c2ccc(C)cc2)cc1 | 1 | -5 | -4 | 5 | -9 | 1
C=CCNc1nc(N)c([N+](=O)[O-])c(N2CCCCCC2)n1 | 5 | -7 | -11 | 5 | -13 | 16
CN(C)/C=C/C1=CC(=O)CC(C)(C)C1 | -1 | -3 | 6 | 5 | 24* | -18
COCCCNC(=S)Nc1cc(C)c(C)cc1C | 1 | -8 | 62* | -23 | -11 | 26
